Screening data: PubChem BioAssay, National Center for Advancing Translational Sciences (NCATS)
IL-1B inflam inh: inflammasome signaling inhibition, IL-1 beta readout; THP-1 LPS/ATP IL-1B secretion, AlphaLISA, 16 h; stronger effect = lower value; activity change, % at 57.5 µM; 360,000 compounds, 4.7% hits; AID 743279; in the data active means activity change below about -50%; inconclusive means mostly about -30% to -49%
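THP-1 cells pretreated 1 hr with compounds (up to 57.5 uM final), then stimulated with LPS (250 ng/mL final) plus ATP (1.25 mM final); secreted IL-1B measured by AlphaLISA after 16 hr, decreased signal indicating inhibition.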
SW480 rerep: induces DNA re-replication in SW480 colon adenocarcinoma cells; 340,000 compounds, 1.8% hits; SW480 DNA re-replication, Hoechst DNA content imaging, 48 h; Potency, µM (doses to about 46.1 µM), hits mostly activators; AID 624297; further: nearly all actives have a fitted effect of over 55% in size
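Quantitative HTS format with DMSO vehicle controls; 48 hr drug incubation at 37 C, then 40 min Hoechst staining and scanning imager measurement at 405 nm excitation.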
MCF10A rereplic: induces DNA re-replication in MCF 10a normal breast cells; Potency, µM (top dose mostly 46.1 µM), hits mostly activators; AID 624296; MCF 10A DNA re-replication, Hoechst nuclear intensity, 48 h; 350,000 compounds, 2.9% hits; further: nearly all actives have a fitted effect of over 50% in size
BCR signal inh: blocks chronic active B-cell receptor signaling; ABC-DLBCL IkBa-CBG/CBR reporter, luminescence ratio, 4 h; Potency, µM (series often up to 46.1 µM), usual class: inhibitors; 340,000 compounds, 0.05% hits; AID 493014; active means well fitted inhibition curve with a large enough effect in the signal ratio, with a control signal flat, not every such curve was filed as active; inconclusive means small, poorly fitted or top-dose-only effect, or effect the other way, or a change in a side signal; the % refers to the signal ratio
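Compounds up to 46 uM were incubated four hours with TMD8 cells whose green CBG68 luciferase is fused to IkappaBalpha; red CBR luminescence normalised the signal, and concentration-effect curves were fitted to fusion, red and ratio data.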
DT40 TDP1 CPT: DT40-hTDP1 cell growth loss with CPT; chicken DT40 Tdp1-/-;hTDP1 cells + 20 nM CPT, ATP luminescence, 48 h; Potency, µM (highest dose often 46.2 µM), most hits filed as inhibitors; 420,000 compounds, 12% hits; AID 686979; further: nearly all actives have a fitted effect of over 55% in size
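Chicken DT40 Tdp1-/- cells stably complemented with human TDP1 were seeded at 400 cells/well in medium containing 20 nM camptothecin, exposed to pin-transferred compounds, and grown at 37 °C for at least 48 hr. Viability was read as ATP luminescence.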
TDP1 cell noCPT: qHTS for Inhibitors of human tyrosyl-DNA phosphodiesterase 1 (TDP1): qHTS in cells in absence of CPT | Potency, µM (series often up to 46.2 µM), hits mostly inhibitors | 420,000 compounds, 15% hits | DT40 Tdp1-/- hTDP1 cells, no CPT, ATP luminescence, 48 h; further: nearly all actives have a fitted effect of over 55% in size
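Readout: luminescence from CellTiter-Glo after 30 min in the dark at RT. Cells: DT40 Tdp1-/- with stable hTDP1, 400/well. Exposure: compounds alone, ≥48 hr, 37 °C.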
Each line names hits and unclear results; the compound was inactive in the other large screens; ! = a repeat was not active. Hits are enriched below; roughly 19% of the tested compounds scored in any of these assays. Unless noted, the call rests on the fitted dose curve; in most records, active means well fitted curve in the direction sought with a large enough effect; inconclusive means small, poorly fitted or top-dose-only effect, or another doubt; inactive means no such curve, though single readings can be large; an effect the other way counts as inactive or inconclusive.

CC(C)c1nc2sc3c(c2c(=O)[nH]1)CC(C)(C)OC3	none
Cc1cccc(/C=C/C(=O)c2cc(Br)ccc(=O)c2O)c1	IL-1B inflam inh inconclusive, SW480 rerep inconclusive, MCF10A rereplic 10.3µM, BCR signal inh inconclusive, DT40 TDP1 CPT 3.26µM, TDP1 cell noCPT 3.26µM
Cc1cccc(OCC(=O)Nc2cc(-c3nc4cc(Cl)ccc4o3)ccc2C)c1	DT40 TDP1 CPT 7.1µM, TDP1 cell noCPT inconclusive (no result: IL-1B inflam inh, SW480 rerep, MCF10A rereplic, BCR signal inh)
CC1(C(=O)Nc2ccccc2Cc2ccccc2)CCN1CCc1ccccc1 (centres undefined)	DT40 TDP1 CPT inconclusive, TDP1 cell noCPT inconclusive (no result: SW480 rerep, MCF10A rereplic, BCR signal inh)
CSc1ncc(Cl)c(C(=O)Nc2cccc(C)c2)n1	none
COc1ccc2c(c1)/C(=C\c1cccc(/C=C3/C(=O)Nc4ccc(OC)cc43)n1)C(=O)N2	IL-1B inflam inh -107.2, SW480 rerep 2.91µM, MCF10A rereplic inconclusive, DT40 TDP1 CPT 1.64µM, TDP1 cell noCPT 1.84µM (no result: BCR signal inh)
C=CCNc1oc(-c2ccc(Cl)cc2)nc1C#N	MCF10A rereplic inconclusive (no result: IL-1B inflam inh, DT40 TDP1 CPT, TDP1 cell noCPT)
CCCCOc1ccc(C(=O)CCN2CCCCC2)cc1	SW480 rerep 10.3µM!, MCF10A rereplic 16.4µM, BCR signal inh inconclusive, DT40 TDP1 CPT 8.2µM, TDP1 cell noCPT 6.51µM
COc1cccc(CN2CCN(S(=O)(=O)c3ccccc3)CC2)c1OC	DT40 TDP1 CPT inconclusive, TDP1 cell noCPT inconclusive (no result: BCR signal inh)
C=CCN(C(=O)c1csnn1)C(C(=O)NC1CCCC1)c1ccccc1F (centres undefined)	none
COc1ccc(C(CNC(=O)c2cccc(N(C)C)c2)N2CCCC2)cc1 (centres undefined)	SW480 rerep inconclusive, DT40 TDP1 CPT 23µM, TDP1 cell noCPT inconclusive
Cc1cc(Nc2nc3ccccc3nc2Cl)n(-c2ccccc2)n1	IL-1B inflam inh inconclusive, SW480 rerep inconclusive, MCF10A rereplic 13µM, DT40 TDP1 CPT 18µM, TDP1 cell noCPT 16µM
Nc1nnn(-c2ccccc2)c1-c1ccccc1	SW480 rerep 15µM (no result: BCR signal inh)
Cc1ccc2nc(SCC(=O)N(CC(C)C)c3c(N)n(Cc4ccccc4)c(=O)[nH]c3=O)[nH]c2c1	DT40 TDP1 CPT inconclusive
O=C(Nc1ccc(Cc2nc3ccccc3s2)cc1)c1ccncc1	MCF10A rereplic inconclusive, DT40 TDP1 CPT inconclusive, TDP1 cell noCPT 11.6µM
CN(C)CCCNc1c2c(nc3cc(-c4cccc(F)c4)nn13)CCC2	SW480 rerep inconclusive, MCF10A rereplic inconclusive
Cc1ccc(OCC(=O)Nc2ccccc2C(=O)N2CCCC2)cc1	DT40 TDP1 CPT inconclusive, TDP1 cell noCPT 16.4µM
COc1ccc(-c2sc3ccc(OC)cc3c2C#Cc2cncn2C)cc1	IL-1B inflam inh inconclusive, MCF10A rereplic inconclusive, DT40 TDP1 CPT inconclusive, TDP1 cell noCPT inconclusive
CN(Cc1ccc(Cl)c(Cl)c1)C(=O)C1=CC=CN2CCS(=O)(=O)N=C12	none
COc1ccc(Cl)cc1NC(=O)CN(C)C(=O)c1ccc(N2CCCCC2)c([N+](=O)[O-])c1	DT40 TDP1 CPT 9.2µM, TDP1 cell noCPT 16µM
O=C(NCc1ccc(Cl)cc1)c1ccc(S(=O)(=O)N2CCCCC2)cc1	TDP1 cell noCPT inconclusive
Cn1c(=O)c2sccc2n2c(CCC(=O)NCc3ccccc3)nnc12	none (no result: IL-1B inflam inh, SW480 rerep, MCF10A rereplic, BCR signal inh)
COc1ccc(NS(=O)(=O)c2cccc(C(=O)NCC(c3ccccc3OC)N3CCCC3)c2)cc1 (centres undefined)	DT40 TDP1 CPT inconclusive, TDP1 cell noCPT inconclusive
CCCCCCCCC#CCC#CCC#CCCCC(=O)O	none (no result: IL-1B inflam inh, SW480 rerep, MCF10A rereplic, BCR signal inh)
COCCNc1oc(/C=C/c2ccc(F)cc2)nc1S(=O)(=O)c1ccccc1	IL-1B inflam inh inconclusive, SW480 rerep inconclusive, MCF10A rereplic inconclusive
CCc1nnc(NC(=O)CSc2nccn2-c2cc(C)cc(C)c2)s1	SW480 rerep inconclusive, MCF10A rereplic inconclusive, DT40 TDP1 CPT 23µM, TDP1 cell noCPT 16µM
Cc1cc(Br)ccc1NC(=O)C1CCCN(S(=O)(=O)c2cccc3nonc23)C1 (centres undefined)	DT40 TDP1 CPT inconclusive (no result: IL-1B inflam inh, SW480 rerep, MCF10A rereplic, BCR signal inh)
COc1ccc(N2CCN(C(=O)c3ccc(CNS(=O)(=O)c4cc(C)ccc4C)cc3)CC2)cc1	MCF10A rereplic inconclusive, DT40 TDP1 CPT 21µM, TDP1 cell noCPT 15µM
COc1cc(NS(=O)(=O)c2cc3c(cc2C)n(C)c(=O)c(=O)n3C)cc(OC)c1	TDP1 cell noCPT inconclusive (no result: IL-1B inflam inh, SW480 rerep, MCF10A rereplic, BCR signal inh)
CCC(C)Sc1ccc([C@H]2N[C@@](C)(C(=O)OC)[C@H]3C(=O)N(CC)C(=O)[C@@H]23)cc1 (some centres undefined)	DT40 TDP1 CPT 16µM, TDP1 cell noCPT 18µM
CCOC(=O)C1CCCN(c2nc3ccccc3nc2C(C#N)C(=O)OCCOC)C1 (centres undefined)	DT40 TDP1 CPT inconclusive, TDP1 cell noCPT 20.6µM
CC1=C(C(=O)Nc2ccccc2)C(c2ccc(C)o2)n2c(s/c(=C/c3ccccc3)c2=O)=N1 (centres undefined)	IL-1B inflam inh inconclusive, MCF10A rereplic 15µM, BCR signal inh inconclusive, TDP1 cell noCPT inconclusive
Cc1nn(-c2ccc(F)cc2)c(Cl)c1C(=O)NCC1CCCO1 (centres undefined)	SW480 rerep inconclusive, MCF10A rereplic inconclusive
O=C1N=C(N2CCOCC2)S/C1=C/c1cc2c(cc1[N+](=O)[O-])OCO2	IL-1B inflam inh -99.8, MCF10A rereplic inconclusive, BCR signal inh inconclusive, DT40 TDP1 CPT 11.6µM, TDP1 cell noCPT 13µM
CCC(C(=O)NCCc1ccc(SC)cc1)n1nc(C)c2c(C)n(-c3ccc(C)cc3)nc2c1=O (centres undefined)	DT40 TDP1 CPT 13µM, TDP1 cell noCPT 16µM (no result: IL-1B inflam inh, SW480 rerep, MCF10A rereplic, BCR signal inh)
CN(CCOc1ccccc1)CC(=O)Nc1ccc(Br)cc1F	DT40 TDP1 CPT inconclusive, TDP1 cell noCPT 16µM
O=C(O)c1ccccc1-c1ccccc1C(=O)NCc1ccccc1Cl	none
CCOc1ccc(NC(=S)N2CCN(C/C=C/c3ccccc3)CC2)cc1	IL-1B inflam inh inconclusive, DT40 TDP1 CPT inconclusive, TDP1 cell noCPT 18µM
CCCn1c(Nc2cccc(OC)c2)nc2ccccc21	DT40 TDP1 CPT inconclusive, TDP1 cell noCPT inconclusive
Cc1cc2n(n1)CCC(=O)N2Cc1ccc(C(=O)Nc2cc(Cl)ccc2C)cc1	DT40 TDP1 CPT inconclusive, TDP1 cell noCPT 20.6µM (no result: IL-1B inflam inh, SW480 rerep, MCF10A rereplic, BCR signal inh)
CC(=O)NC1(C(F)(F)F)NC(=O)N(CCc2ccccc2)C1=O (centres undefined)	none
COc1cccc(C(=O)NCC(c2ccc(N(C)C)cc2)N2CCc3ccccc32)c1OC (centres undefined)	DT40 TDP1 CPT 15µM, TDP1 cell noCPT 15µM (no result: IL-1B inflam inh, SW480 rerep, MCF10A rereplic, BCR signal inh)
